Experimental data: PubChem BioAssay (NCATS)
Inconclusive results are not listed. The source made the active and inactive calls. Calls come from the whole dose curve; as a rule, active = well fitted inhibition curve with a large enough effect; inconclusive = small, poorly fitted or top-dose-only effect; inactive = flat fitted curve, though single readings scatter.

Each molecule was assayed against Voltage-gated inwardly rectifying potassium channel KCNH2 (Homo sapiens) (UniProt Q12809) (assay: qHTS Assay for Small Molecule Inhibitors of the Human hERG Channel Activity (AID 588834;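 note: lower thallium flux fluorescence means stronger hERG block; nearly all actives have a fitted effect of over 50% in size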; for activity change, negative = inhibition: top concentration of the series differs between compounds)). Settings: U2OS BacMam hERG, FluxOR thallium flux fluorescence; series mostly up to 46.1 µM; activity change, negative = inhibition: at the top concentration.
Source text: NIH Chemical Genomics Center [NCGC]
National Institutes of Environmental Health Sciences [NIEHS]
National Toxicology Program [NTP]
We have developed a 1536-well cell-based assay for quantitative high throughput screening (qHTS) to determine in vitro hERG channel blockage as a measure of cardio toxicity with small molecules. This particular assay uses the U2OS cell line which is derived from human osteosarcoma.
NCGC Assay Protocol Summary:
HERG assay (FluxORTM thallium flux assay) was initially developed by Invitrogen/Molecular Probes, and then miniaturized into 1536-well plate in a homogeneous format by NCGC. This assay measures the activity of potassium channel using thallium dye (FluxOR) flux as surrogate measurement for potassium into the cells with a FDSS-7000 kinetic plate reader (Hamamatsu Corp., Hamamatsu City, Japan). The hERG ion channel is transduced into mammalian cells (U2OS) using a baculovirus (Bacmam) construct harboring the hERG K+ ion channel. So far we screened LOPAC1280 library (Sigma), the NTP collection of 1408 compounds, and the NCGC Pharmaceutical Collection (NPC), in which many well defined HERG blockers are present. The rank order potencies of many of these compounds are similar to that of other HERG assays (membrane potential, Rb+ flux, patch clamp, etc). This quick and homogeneous assay is also found to be sensitive, specific, and robust.
Using the FluxORTM thallium flux assay, the activity of potassium channel using thallium dye (FluxOR) flux as surrogate measurement for potassium into the cells was measured in the U2OS cell line transduced with hERG K+ ion channel using a baculovirus (Bacmam) using Opti-MEM medium (Invitrogen) containing 2% fetal calf serum (FCS, HyCone) following loading buffer addition, compound treatment for around 10 minutes and finally adding stimulation buffer. The assay was performed in black clear Kalypsys 1536-well plates. In the screen, Astemizole was used as positive controls. Library compounds were measured for their ability to cause hERG channel blockage in the cell line, as reflected by a decrease in fluorescence intensity, in a concentration-dependent manner. […] AC50 values were determined from concentration-response data modeled with the standard Hill equation.
qHTS protocol for hERG-U2OS cellular assay
[Step] [Parameter] [Value] [Description]
1. Day 1: Replace medium in 70-80% confluent T225 flask with 2.5 mL of hERG-BacMam virus plus 12.5 mL of phosphate buffered saline (PBS) (corresponding roughly to a multiplicity of infection ratio of 100 virus particles/cell)
2. Incubation: 4 hrs @ room Temperature in Dark
3. Reagent; Remove virus; wash once with 25 ml DPBS
4. Reagent; 35 ml culture medium
5. Incubation; 37 °C overnight
6. Day2: Reagent; 3 uL; 2000 U2OS cells/well
7. Time; 4 hr; 37 °C incubation
8. Loading buffer; 1 uL; 0.7X;
9. Incubation: 1hr @ RT in Dark.
12. Time; 10min; 37 °C incubation
13. Read fluorescence Intensity on FDSS for 10 Sec with 1 sec interval
14. Reagent; 1 uL; stimulation buffer
15. Read fluorescence Intensity on FDSS for 2 min with 1 sec interval
16. Detection; Fluorescence Intensity; FDSS
% is set by controls: 0 for no effect and ±100 for the full control effect; potency is the fitted concentration of half-maximal effect.

Chain of Voltage-gated inwardly rectifying potassium channel KCNH2 (Homo sapiens) (Q12809 whole entry, looked up): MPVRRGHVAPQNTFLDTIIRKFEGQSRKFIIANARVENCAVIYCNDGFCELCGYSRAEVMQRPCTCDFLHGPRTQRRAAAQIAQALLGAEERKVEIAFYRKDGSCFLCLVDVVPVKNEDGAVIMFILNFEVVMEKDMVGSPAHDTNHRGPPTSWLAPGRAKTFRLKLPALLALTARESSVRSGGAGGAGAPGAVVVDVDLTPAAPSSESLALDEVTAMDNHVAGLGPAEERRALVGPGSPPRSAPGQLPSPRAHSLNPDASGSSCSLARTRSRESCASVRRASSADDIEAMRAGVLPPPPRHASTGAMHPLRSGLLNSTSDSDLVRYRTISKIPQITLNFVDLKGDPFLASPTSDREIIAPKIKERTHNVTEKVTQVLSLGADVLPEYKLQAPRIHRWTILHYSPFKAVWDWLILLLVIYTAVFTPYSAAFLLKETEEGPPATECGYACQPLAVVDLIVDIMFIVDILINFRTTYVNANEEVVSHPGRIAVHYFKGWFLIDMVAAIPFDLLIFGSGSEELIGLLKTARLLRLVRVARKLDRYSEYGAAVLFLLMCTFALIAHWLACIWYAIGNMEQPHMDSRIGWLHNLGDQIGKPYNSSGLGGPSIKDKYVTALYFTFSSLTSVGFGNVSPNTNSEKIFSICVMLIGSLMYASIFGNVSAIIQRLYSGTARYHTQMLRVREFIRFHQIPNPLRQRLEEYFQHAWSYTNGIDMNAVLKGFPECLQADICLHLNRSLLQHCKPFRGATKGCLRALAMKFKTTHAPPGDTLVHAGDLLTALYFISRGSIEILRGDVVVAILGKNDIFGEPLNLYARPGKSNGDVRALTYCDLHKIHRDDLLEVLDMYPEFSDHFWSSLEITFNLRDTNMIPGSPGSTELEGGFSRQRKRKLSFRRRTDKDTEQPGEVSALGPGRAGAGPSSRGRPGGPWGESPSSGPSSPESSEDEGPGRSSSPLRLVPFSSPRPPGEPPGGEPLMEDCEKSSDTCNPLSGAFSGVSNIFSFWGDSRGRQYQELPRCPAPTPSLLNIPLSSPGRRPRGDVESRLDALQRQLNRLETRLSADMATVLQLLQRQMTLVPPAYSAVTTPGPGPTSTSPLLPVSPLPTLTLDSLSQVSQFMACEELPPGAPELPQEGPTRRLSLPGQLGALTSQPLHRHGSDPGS

Structure (SMILES) | Potency | activity change, negative = inhibition
Cc1c(N(C)C)c(=O)n(-c2ccccc2)n1C | inactive | 
NC(=O)NS(=O)(=O)c1ccc(N)cc1 |  | -2.27% (inactive)
NCC1CCC(C(=O)Oc2ccc(CCC(=O)O)cc2)CC1 (stereo not given) |  | -5.84% (inactive)
Cc1cc(=O)[nH]c(=S)[nH]1 | inactive | 
C=CCN1C[C@H](C(=O)N(CCCN(C)C)C(=O)NCC)C[C@@H]2c3cccc4[nH]cc(c34)C[C@H]21 |  | -15.1% (inactive)
CCOc1ccccc1O[C@H](c1ccccc1)[C@H]1CNCCO1 |  | -27.6% (inactive)
CNc1c2c(nn1C)CCCC2 |  | 9.66% (inactive)
CC(=O)Nc1cccc(O)c1 | inactive | 
O=S1(=O)OC(c2ccc(O)cc2)(c2ccc(O)cc2)c2ccccc21 |  | 1.22% (inactive)
COc1ccc(Cc2cnc(N)nc2N)cc1OC |  | 4.59% (inactive)
Cn1c([N+](=O)[O-])cnc1COC(N)=O |  | -1.21% (inactive)
COc1ccc(C(=O)N2CCN(CC(=O)N3CCOCC3)CC2)cc1 |  | 5.96% (inactive)
CCCNC(C)(C)COC(=O)c1ccccc1 |  | 1.23% (inactive)
COC(=O)c1ccccc1C(=O)c1ccc(OCCN2CCCCC2)cc1 |  | 9.92% (inactive)
CN[C@@H]1[C@@H](O)[C@@H](O[C@@H]2[C@H](O)[C@H](O[C@H]3OC(CN)=CC[C@H]3N)[C@@H](N)C[C@H]2N)OCC1(C)O (stereo not given in full) |  | 27.2% (inactive)
CN(C/C=C/C#CC(C)(C)C)Cc1cccc2ccccc12 | 12.6 µM (active) | 
COc1ccc(C(=O)NCc2ccc(OCCN(C)C)cc2)cc1OC |  | 7.3% (inactive)
CC(C)=CCC[C@@](C)(O)[C@H]1CC=C(C)CC1 |  | -10.1% (inactive)
C/C(=C(\CCO)SS/C(CCO)=C(\C)N(C=O)Cc1cnc(C)nc1N)N(C=O)Cc1cnc(C)nc1N |  | 5.69% (inactive)
CC(C)C[C@@H](N)C(=O)O |  | -15.5% (inactive)

Structure (SMILES) | Potency | activity change, negative = inhibition
Cc1ccccc1N=Nc1ccc(N=Nc2c(O)ccc3ccccc23)c(C)c1 |  | 2.88% (inactive)
Nc1ccc(C(=O)Oc2ccccc2)c(O)c1 |  | 3.44% (inactive)
O=C(O)CCCCC1CCSS1 (stereo not given) | inactive | 
C[n+]1ccccc1/C=N/O |  | 9.74% [at 20.6 µM] (inactive)
O=C(Cn1ccnc1[N+](=O)[O-])NCCO |  | 1.84% (inactive)
CN1CCN(C(=O)C2CCCCC2)CC1 |  | 14.2% (inactive)
NS(=O)(=O)c1cc2c(cc1C(F)(F)F)NCNS2(=O)=O |  | 16.5% [at 20.6 µM] (inactive)
Cc1cc(NC(=O)C2=C(O)c3ccccc3S(=O)(=O)N2C)no1 |  | 11.6% (inactive)
COc1ccc2cc(CCC(C)=O)ccc2c1 |  | -4.4% [at 20.6 µM] (inactive)
Cc1ccc(S(=O)(=O)NC(=O)NC2CCCCCCC2)cc1 |  | -14.4% (inactive)
NNc1nnc(NN)c2ccccc12 |  | -0.782% (inactive)
NCc1ccc(S(N)(=O)=O)cc1 |  | -0.111% [at 20.6 µM] (inactive)
CN1CCCN=C1COC(=O)C(O)(c1ccccc1)C1CCCCC1 (stereo not given) | 2.82 µM (active) | 
O=C(O)/C=C/c1ccc(Cn2ccnc2)cc1 |  | 7.74% [at 20.6 µM] (inactive)
CCCCC1(COC(=O)CCC(=O)O)C(=O)N(c2ccccc2)N(c2ccccc2)C1=O |  | 4.58% [at 20.6 µM] (inactive)
O=C(O)[C@@H]1[C@H]2C[C@H]3c4[nH]c5ccccc5c4CCN3C[C@@H]2CC[C@@H]1O |  | 4.17% [at 20.6 µM] (inactive)
CC(CSC(=O)c1ccccc1)C(=O)N1C[C@@H](Sc2ccccc2)C[C@H]1C(=O)O (stereo not given in full) |  | -7.36% (inactive)
CC(CN(C)C)C(C)(O)Cc1ccc(Cl)cc1 (stereo not given) | 14.1 µM (active) | 
CN/C(=C\[N+](=O)[O-])NCCSCc1csc(CN(C)C)n1 |  | 5.53% [at 20.6 µM] (inactive)
Cc1c(I)c(=O)n(-c2ccccc2)n1C |  | -3.14% (inactive)
